Calls of active or inactive are those of the source. Unless noted, no rule for the calls is given here.
Experiments:
[1] = test system: Wnt5a (protein binding on small-molecule microarray); test: Wnt5a binders on small-molecule microarray, primary screen, biophysical, 635/667 nm fluorescence (AID 1142); conditions: 635 nm fluorescence, higher = more signal;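 also: fluorescence read at 667 nm with signal to noise per printed feature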
[2] = cell viability in Huh7 cells, primary screen, cytotoxicity control for HCV replication inhibitor project, CellTiter-Glo luminescence, basal, 48 h (AID 1143); conditions: Huh7 HCV replicon, higher = more signal, called active from +8 up or from −8 down;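 also: Huh7 hepatoma cells carrying a hepatitis C replication reporter with no stimulus; test concentration not given here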
[3] = P. aeruginosa biofilm formation inhibitors, primary screen, PAO1 strain, BacTiter-Glo luminescence, LB-PBS (AID 1144); conditions: 12 h, higher = more signal
[4] = CREB reporter modulators without forskolin, primary screen, cell-based, PC12, CRE-LacZ reporter, unstimulated (AID 1145); conditions: no forskolin, luminescence, 4.5 h, higher = more signal, called active from +8 up or from −8 down
[5] = CREB reporter modulators under forskolin, primary screen, cell-based, PC12, CRE-LacZ reporter, forskolin-stimulated (AID 1146); conditions: luminescence, 4.5 h, higher = more signal, called active from +8 up or from −8 down;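 also: PC12 cells with 6xCRE LacZ reporter stimulated by forskolin 10 µM; beta-galactosidase reporter signal reflecting CREB driven transcription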
[6] = molecular target: Streptavidin (Streptomyces avidinii) (UniProt P22629); test: streptavidin binders on small-molecule microarray, primary screen, artefact control for SMM compound annotation, biophysical, 635/667 nm fluorescence (AID 1147); conditions: streptavidin binding, higher = more signal;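 also: signal reflects streptavidin binding to arrayed compounds as a control protein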
Chain of Streptavidin (Streptomyces avidinii) (P22629 whole entry, looked up): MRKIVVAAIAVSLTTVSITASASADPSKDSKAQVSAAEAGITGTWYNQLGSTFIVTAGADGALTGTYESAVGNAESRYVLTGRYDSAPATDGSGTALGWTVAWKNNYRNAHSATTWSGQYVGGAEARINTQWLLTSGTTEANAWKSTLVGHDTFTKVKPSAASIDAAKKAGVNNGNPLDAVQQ

[7] = small-molecule binders of probe aInhba, primary screen, biochemical, small-molecule microarray, 635/667 nm fluorescence (AID 1148); conditions: higher = more signal;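 also: score merges 667nm spot fluorescence with signal-to-noise for antibody binding to printed compounds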
[8] = molecular target: Torsin-1A (Homo sapiens) (UniProt O14656); test: torsin A binders from cell lysate, primary screen, small-molecule microarray, wild-type, 635/667 nm (AID 1149); conditions: COS7 hTOR1A-WT lysate, 635 nm fluorescence, higher = more signal
Chain of Torsin-1A (Homo sapiens) (O14656 whole entry, looked up): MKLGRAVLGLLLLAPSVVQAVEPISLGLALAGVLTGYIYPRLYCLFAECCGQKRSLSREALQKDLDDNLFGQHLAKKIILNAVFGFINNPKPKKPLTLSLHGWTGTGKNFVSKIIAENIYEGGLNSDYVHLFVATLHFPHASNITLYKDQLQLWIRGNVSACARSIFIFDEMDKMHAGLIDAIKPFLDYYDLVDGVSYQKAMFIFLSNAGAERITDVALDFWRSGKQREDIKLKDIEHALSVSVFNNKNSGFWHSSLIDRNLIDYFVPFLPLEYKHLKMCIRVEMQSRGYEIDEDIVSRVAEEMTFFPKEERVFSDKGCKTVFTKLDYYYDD

[9] = molecular target: Torsin-1A (Homo sapiens) (UniProt O14656); test: small-molecule binders of mutant TOR1A in lysate, primary screen, cell lysate, small-molecule microarray, COS7 lysate, 635/667 nm fluorescence (AID 1150); conditions: COS7 hTOR1A mutant lysate, 635 nm fluorescence, higher = more signal;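 also: score pools 667 nm emission and signal to noise measuring lysate protein binding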
[10] = test system: Sonic hedgehog protein (Shh); test: small-molecule binders of Shh protein, primary screen, biochemical, small-molecule microarray, 635/667 nm fluorescence (AID 1151); conditions: small-molecule microarray binding, 635 nm fluorescence; higher = more signal;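 also: Shh protein binding to compounds spotted on small-molecule microarray slides; score combines spot fluorescence intensity with signal-to-noise across triplicate slides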
[11] = E. coli DRC41 culture turbidity changes, primary screen, E. coli filamentation inducer project, strain DRC41, OD650, 48 h (AID 1152);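 also: E. coli MC1000 strain DRC41 lacking acrAB efflux pump and sulA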; conditions: E. coli DRC41 (acrAB sulA), higher = more signal, called active from +8 up or from −8 down
[12] = small-molecule binders of probe aLefty1, primary screen, biochemical, small-molecule microarray, 635/667 nm fluorescence (AID 1153); conditions: higher = more signal;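 also: score merges spot fluorescence with signal-to-noise ratio from the scanned slide images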
[13] = PSAC antagonists in infected red cells, primary screen, cell-based, P. falciparum Indochina, OD700, 1 h (AID 1154); conditions: P. falciparum Indochina infected RBC osmotic lysis, higher = more signal, called active from +8 up or from −8 down
[14] = PSAC antagonists in infected red cells, primary screen, cell-based, P. falciparum Indochina, OD700, 2 h (AID 1155);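 also: lysis reports solute entry through the parasite surface anion channel PSAC; channel blockers reduce lysis of infected cells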; conditions: P. falciparum Indochina infected erythrocytes, osmotic lysis OD700; higher = more signal, called active from +8 up or from −8 down
[15] = osmotic lysis modulators in infected erythrocytes, primary screen, PSAC antagonist project, cell-based, P. falciparum Indochina, OD700, 3 h (AID 1156); conditions: higher = more signal, called active from +8 up or from −8 down
[16] = PSAC antagonists in infected red cells, primary screen, cell-based, P. falciparum Indochina, OD700, 18 h (AID 1157); conditions: P. falciparum Indochina infected erythrocytes, osmotic lysis OD700, 18 h; higher = more signal, called active from +8 up or from −8 down
[17] = modulators of S6 phosphorylation in cells, primary screen, cell-based, A549, cytoblot, luminescence, serum-stimulated (AID 1158); conditions: A549 phospho-S6 cytoblot, 5 h, higher = more signal;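 also: serum-stimulated A549 lung adenocarcinoma cells; signal is phosphorylated S6 detected by cytoblot immunostaining with HRP secondary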
[18] = molecular target: NADPH oxidase 2 (Homo sapiens) (UniProt P04839); test: NOX2-dependent H2O2 signal modulators, primary screen, NOX inhibitor project, cell-based, HEK293-NOX2, PMA-stimulated, Amplex Red fluorescence (AID 1159); conditions: 45 min, higher = more signal, called active from +8 up or from −8 down; also: test concentration not given here
Chain of NADPH oxidase 2 (Homo sapiens) (P04839 whole entry, looked up): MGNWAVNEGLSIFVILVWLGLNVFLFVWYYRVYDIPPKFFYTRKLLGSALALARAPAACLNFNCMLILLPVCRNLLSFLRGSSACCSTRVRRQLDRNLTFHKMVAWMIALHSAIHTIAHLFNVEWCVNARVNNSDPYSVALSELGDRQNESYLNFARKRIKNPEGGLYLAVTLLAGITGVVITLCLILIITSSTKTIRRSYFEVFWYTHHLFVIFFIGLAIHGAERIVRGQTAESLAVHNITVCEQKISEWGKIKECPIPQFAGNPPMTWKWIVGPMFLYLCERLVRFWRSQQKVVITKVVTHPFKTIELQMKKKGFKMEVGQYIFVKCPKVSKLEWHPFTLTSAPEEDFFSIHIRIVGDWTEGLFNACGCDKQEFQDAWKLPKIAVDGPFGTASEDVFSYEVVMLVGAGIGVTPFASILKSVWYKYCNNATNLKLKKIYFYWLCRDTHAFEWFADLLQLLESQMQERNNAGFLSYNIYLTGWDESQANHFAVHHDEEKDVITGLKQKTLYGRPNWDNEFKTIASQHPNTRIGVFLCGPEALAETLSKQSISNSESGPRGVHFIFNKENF

[19] = molecular target: NADPH oxidase 4 (Homo sapiens) (UniProt Q9NPH5); test: NOX4-dependent H2O2 signal modulators, primary screen, NOX inhibitor project, cell-based, HEK293-NOX4, tetracycline-induced, Amplex Red fluorescence (AID 1160); conditions: 45 min, higher = more signal, called active from +8 up or from −8 down
Chain of NADPH oxidase 4 (Homo sapiens) (Q9NPH5 whole entry, looked up): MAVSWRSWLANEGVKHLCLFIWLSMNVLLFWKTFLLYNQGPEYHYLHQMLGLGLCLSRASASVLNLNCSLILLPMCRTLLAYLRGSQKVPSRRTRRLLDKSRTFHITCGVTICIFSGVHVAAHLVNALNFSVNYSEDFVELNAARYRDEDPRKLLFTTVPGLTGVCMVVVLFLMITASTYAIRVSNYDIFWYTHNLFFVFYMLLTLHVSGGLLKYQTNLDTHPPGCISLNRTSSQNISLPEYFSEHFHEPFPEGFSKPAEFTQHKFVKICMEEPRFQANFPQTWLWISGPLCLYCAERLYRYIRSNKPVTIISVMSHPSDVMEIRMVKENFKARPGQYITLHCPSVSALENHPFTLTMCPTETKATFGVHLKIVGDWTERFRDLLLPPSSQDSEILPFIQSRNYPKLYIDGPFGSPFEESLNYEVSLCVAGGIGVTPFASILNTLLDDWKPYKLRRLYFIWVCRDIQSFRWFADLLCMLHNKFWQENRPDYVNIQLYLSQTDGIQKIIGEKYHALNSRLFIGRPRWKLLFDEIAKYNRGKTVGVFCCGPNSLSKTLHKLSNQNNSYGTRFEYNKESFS

[20] = molecular target: NADPH oxidase 5 (Homo sapiens) (UniProt Q96PH1); test: NOX5-dependent H2O2 signal modulators, primary screen, NOX inhibitor project, cell-based, HEK293-NOX5, Amplex Red fluorescence (AID 1161); conditions: HEK293-NOX5, ionomycin, 45 min, higher = more signal
Chain of NADPH oxidase 5 (Homo sapiens) (Q96PH1 whole entry, looked up): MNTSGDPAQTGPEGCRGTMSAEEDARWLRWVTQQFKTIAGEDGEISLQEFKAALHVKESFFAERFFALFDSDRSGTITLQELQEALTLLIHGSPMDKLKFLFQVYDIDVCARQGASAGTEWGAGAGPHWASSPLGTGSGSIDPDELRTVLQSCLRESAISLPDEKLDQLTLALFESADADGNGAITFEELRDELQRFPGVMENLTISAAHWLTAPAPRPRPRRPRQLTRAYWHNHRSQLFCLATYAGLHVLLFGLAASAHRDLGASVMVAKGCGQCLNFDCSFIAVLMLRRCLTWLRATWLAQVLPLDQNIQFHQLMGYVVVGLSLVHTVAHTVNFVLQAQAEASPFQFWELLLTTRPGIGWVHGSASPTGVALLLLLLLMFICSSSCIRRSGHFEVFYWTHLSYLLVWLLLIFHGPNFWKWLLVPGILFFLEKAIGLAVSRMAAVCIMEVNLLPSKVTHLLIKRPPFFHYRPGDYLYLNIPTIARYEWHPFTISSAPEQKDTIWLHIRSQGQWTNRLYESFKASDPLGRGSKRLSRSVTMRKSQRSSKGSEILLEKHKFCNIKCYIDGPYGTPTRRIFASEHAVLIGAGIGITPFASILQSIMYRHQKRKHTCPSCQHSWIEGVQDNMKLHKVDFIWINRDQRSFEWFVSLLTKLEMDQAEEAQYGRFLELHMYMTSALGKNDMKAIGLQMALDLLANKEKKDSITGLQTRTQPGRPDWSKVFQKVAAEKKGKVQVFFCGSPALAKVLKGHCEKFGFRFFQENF

SMILES	composite z-score [1]	z-score [2]	z-score [3]	z-score [4]	z-score [5]	composite z-score [6]	composite z-score [7]	composite z-score [8]	composite z-score [9]	composite z-score [10]	z-score [11]	composite z-score [12]	z-score [13]	z-score [14]	z-score [15]	z-score [16]	z-score [17]	z-score [18]	z-score [19]	z-score [20]
COc1ccc(CCN2C(=O)[C@@]3(c4ccc([N+](=O)[O-])cc4)CC(=O)N(C4CCCCC4)[C@@H]3c3ccc(CO)cc32)cc1	-0.0463	0.443 (inactive)	0.0718 (inactive)	-0.0512 (inactive)	0.86 (inactive)	-0.298	0.158	0.209	0.128	1.19	-0.183 (inactive)	0.131	-0.715 (inactive)	-0.0259 (inactive)	-0.979 (inactive)	-0.138 (inactive)	-0.423	-1.47 (inactive)	-0.763 (inactive)	-0.0167
CN1C(=O)[C@]2(Cc3ccccc3)N=C(c3ccc(OCCCO)cc3)O[C@@H]2c2ccccc21	0.928	-4.61 (inactive)	-1 (inactive)	0.456 (inactive)	-1.12 (inactive)	0.0004	0.112	0.428	0.628	1.15	-0.105 (inactive)	-0.157	33.7 (active)	32.4 (active)	2.34 (inactive)	3.54 (inactive)	0.435	-2.02 (inactive)	-0.608 (inactive)	-1.93
CC(C)C(=C=CC[C@@H](O)c1ccccc1OCCO)CCO	-0.0322	-3.75 (inactive)	0.0933 (inactive)	5.12 (inactive)	-0.366 (inactive)	0.666	-0.016	-0.502	-0.455	0.575	0.351 (inactive)	-0.0501	1.95 (inactive)	0.63 (inactive)	-1.33 (inactive)	0.428 (inactive)	0.278	0.729 (inactive)	0.147 (inactive)	-2.06
CC1CC/C=C\[C@H]2OC34C=CCN(C(C)(C)C)C(=O)[C@H]3N(CCCCCCO)C(=O)[C@@H]4C2C(=O)O1 (stereo not given in full)	-0.293	0.553 (inactive)	0.0917 (inactive)	0.74 (inactive)	-0.21 (inactive)	-0.727	-0.224	-0.67	-0.433	0.611	0.0837 (inactive)	-0.0501	0.375 (inactive)	0.794 (inactive)	0.39 (inactive)	0.771 (inactive)	-0.0989	0.959 (inactive)	-0.0389 (inactive)	1.77
[N-]=[N+]=NCc1ccccc1[C@@H]1OC(c2ccc(OCCCO)cc2)=N[C@]1(CCS(=O)(=O)c1ccccc1)C(=O)NCc1ccccc1	0.88	-1.86 (inactive)	0.0656 (inactive)	0.614 (inactive)	-1.66 (inactive)	1.09	1.09	0.248	0.467	1.4	-0.665 (inactive)	1.43	16.4 (active)	2.27 (inactive)	1.75 (inactive)	0.814 (inactive)	-0.0212	-1.04 (inactive)	0.0609 (inactive)	-0.898
C=CCC(OC(C)=O)[C@@H]1[C@@H](N(Cc2ccc(-c3cccc(C(F)(F)F)c3)o2)C(=O)c2ccc(-c3ccccc3)cc2)c2cc(OCCCO)ccc2N1C(=O)c1ccc(-c2ccccc2)cc1 (stereo not given in full)	-0.0065	0.42 (inactive)	0.103 (inactive)	0.0176 (inactive)	0.262 (inactive)	0.0998	-0.0403	-0.0662	0.0093	0.32	-0.894 (inactive)	-0.169	0.566 (inactive)	0.434 (inactive)	0.0785 (inactive)	0.508 (inactive)	0.0635	-1.27 (inactive)	-1.05 (inactive)	0.713
CCOC(=O)[C@H]1C/C=C/C[C@H](C(=O)OCC)C(=O)O[C@H]2[C@@H](OC)O[C@H](CO)[C@@H](OC(=O)Nc3cccc(F)c3)[C@@H]2OC1=O	0.39	-6.52 (inactive)	-0.509 (inactive)	0.765 (inactive)	-0.848 (inactive)	0.555	0.83	-0.24	0.118	0.849	0.0021 (inactive)	1.53	4.53 (inactive)	1.81 (inactive)	-2.04 (inactive)	1.61 (inactive)	-0.0707	-2.12 (inactive)	-0.389 (inactive)	-1.22
COc1ccc(CCNC(=O)[C@@]2(C)c3ccccc3C(=O)N(Cc3cc(F)cc(C(F)(F)F)c3)[C@H]2c2ccc(CO)cc2)cc1	0.126	-4.52 (inactive)	1.3 (inactive)	0.001 (inactive)	-1.28 (inactive)	-0.55	-0.0791	-0.621	-0.0937	-0.0895	0.753 (inactive)	-0.045	8.08 (active)	0.906 (inactive)	1.24 (inactive)	0.526 (inactive)	0.0269	-1.38 (inactive)	-1.28 (inactive)	-1.5
CCC(CC)C(O)C1C=CC2C(=O)N(C)C(=O)C2N1Nc1ccccc1 (stereo not given)	0.334	0.667 (inactive)	-0.625 (inactive)	0.822 (inactive)	-0.214 (inactive)	1.48	0.288	0.551	0.235	-0.09	-0.39 (inactive)	0.173	1.11 (inactive)	1.09 (inactive)	0.0973 (inactive)	0.951 (inactive)	-0.835	-1.73 (inactive)	-3.49 (inactive)	-3.77

— PubChem BioAssay
